According to paper PMC8384837, “Expanding the binding specificity for RNA recognition by a PUF domain”:

Tests used:
Test in all cases: yeast three-hybrid, YBZ-1, SC-Leu-His + 0.5 mM 3-AT, 4 days
Settings in all cases: tags: N-Gal4 AD-HA kept; label: inside an RPR1-promoter hybrid RNA with tandem MS2 sites; ssRNA
PUM1 PUF domain R5-RKC = PUM1 PUF domain R5-RKC (Homo sapiens, UniProt Q14671 828-1176, C1007R;R1008K;Q1011C)
Procedure, shortened: (§1)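 Pumilio-1 PUF domain libraries, randomized at the three base-contacting residues of each repeat, were co-expressed with matching RNA elements from a centromeric plasmid in strain YBZ-1, which carries a LexA–MS2 coat fusion and a HIS3 reporter. Transformants grew for four days on SC-Leu (input) or on SC-Leu-His + 0.5 mM 3-AT (selection), and the repeat regions were PCR-amplified and Illumina-sequenced. The interaction score is the log change in variant frequency from input to selection. That logarithm is base 2, with a pseudocount of 1 where a variant was absent.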

PUM1 PUF domain R5-SSR = PUM1 PUF domain R5-SSR (Homo sapiens, UniProt Q14671 828-1176, C1007S;R1008S;Q1011R)
Procedure, shortened: as §1

PUM1 PUF domain R7-RVM = PUM1 PUF domain R7-RVM (Homo sapiens, UniProt Q14671 828-1176, S1079R;N1080V;E1083M)
Procedure, shortened: as §1

PUM1 PUF domain R7-KSG = PUM1 PUF domain R7-KSG (Homo sapiens, UniProt Q14671 828-1176, S1079K;N1080S;E1083G)
Procedure, shortened: as §1

PUM1 PUF domain R3-TFF = PUM1 PUF domain R3-TFF (Homo sapiens, UniProt Q14671 828-1176, C935T;R936F;Q939F)
Procedure, shortened: as §1

PUM1 PUF domain R2-EWV = PUM1 PUF domain R2-EWV (Homo sapiens, UniProt Q14671 828-1176, N899E;Y900W;Q903V)
Procedure, shortened: as §1

PUM1 PUF domain R1-VTW = PUM1 PUF domain R1-VTW (Homo sapiens, UniProt Q14671 828-1176, S863V;R864T;Q867W)
Procedure, shortened: as §1

## GGCUAGAACUAGUGGAUCCCCCGGCGCCCGGCGGCUCGAGCCCGGGUAAGUGUCAAUAGUCUGCAUGCCGCCGGGCGCCAUGCCUGCAGGUCGACUCUAGAAAACAUG
PUM1 PUF domain R5-RKC
  binding signal: 3.84 log2 enrichment (interaction score)
PUM1 PUF domain R5-SSR
  binding signal: 6.53 log2 enrichment (interaction score)

## GGCUAGAACUAGUGGAUCCCCCGGCGCCCGGCGGCUCGAGCCCGGGUAAGUUUAAAUAGUCUGCAUGCCGCCGGGCGCCAUGCCUGCAGGUCGACUCUAGAAAACAUG
PUM1 PUF domain R7-RVM
  binding signal: 2.72 log2 enrichment (interaction score)
PUM1 PUF domain R7-KSG
  binding signal: 2.37 log2 enrichment (interaction score)

## GGCUAGAACUAGUGGAUCCCCCGGCGCCCGGCGGCUCGAGCCCGGGUAAGUGUAAAUAGUCUGCAUGCCGCCGGGCGCCAUGCCUGCAGGUCGACUCUAGAAAACAUG
PUM1 PUF domain R3-TFF
  binding signal: 6.12 log2 enrichment (interaction score)

## GGCUAGAACUAGUGGAUCCCCCGGCGCCCGGCGGCUCGAGCCCGGGUAAGUGUAAUUAGUCUGCAUGCCGCCGGGCGCCAUGCCUGCAGGUCGACUCUAGAAAACAUG
PUM1 PUF domain R3-TFF
  binding signal: 1.36 log2 enrichment (interaction score)

## GGCUAGAACUAGUGGAUCCCCCGGCGCCCGGCGGCUCGAGCCCGGGUAAGUGUAAAGAGUCUGCAUGCCGCCGGGCGCCAUGCCUGCAGGUCGACUCUAGAAAACAUG
PUM1 PUF domain R2-EWV
  binding signal: 2.77 log2 enrichment (interaction score)

## GGCUAGAACUAGUGGAUCCCCCGGCGCCCGGCGGCUCGAGCCCGGGUAAGUGUAAAAAGUCUGCAUGCCGCCGGGCGCCAUGCCUGCAGGUCGACUCUAGAAAACAUG
PUM1 PUF domain R2-EWV
  binding signal: 5.9 log2 enrichment (interaction score)

## GGCUAGAACUAGUGGAUCCCCCGGCGCCCGGCGGCUCGAGCCCGGGUAAGUGUAAAUUGUCUGCAUGCCGCCGGGCGCCAUGCCUGCAGGUCGACUCUAGAAAACAUG
PUM1 PUF domain R1-VTW
  binding signal: 3.57 log2 enrichment (interaction score)

## GGCUAGAACUAGUGGAUCCCCCGGCGCCCGGCGGCUCGAGCCCGGGUAAGUCUAAAUAGUCUGCAUGCCGCCGGGCGCCAUGCCUGCAGGUCGACUCUAGAAAACAUG
PUM1 PUF domain R7-KSG
  binding signal: 0.94 log2 enrichment (interaction score)
